Source: PubChem BioAssay (Tox21)
Records with an inconclusive call do not appear. Active and inactive are the calls of the source. Unless noted, calls follow the shape of the dose curve; as a rule, active = well fitted curve in the direction sought with a large enough effect in the repeat runs; inconclusive = weak or mixed curves; inactive = no such curve, though single readings can be large; an effect the other way counts as inactive or inconclusive.

Tests used:
[1] = target: Aryl hydrocarbon receptor (Homo sapiens) (UniProt P35869); test: qHTS assay to identify small molecule that activate the aryl hydrocarbon receptor (AhR) signaling pathway (AID 743085); also: nearly all actives have a fitted effect of over 15% in size; also: potency is read from the fitted curve at half-maximal effect;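 as to activation: HG2L7.5c1 human HepG2 liver cells with stably integrated DRE-driven firefly reporter; series mostly up to about 70 µM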
Aryl hydrocarbon receptor (Homo sapiens), sequence (P35869 whole entry, looked up): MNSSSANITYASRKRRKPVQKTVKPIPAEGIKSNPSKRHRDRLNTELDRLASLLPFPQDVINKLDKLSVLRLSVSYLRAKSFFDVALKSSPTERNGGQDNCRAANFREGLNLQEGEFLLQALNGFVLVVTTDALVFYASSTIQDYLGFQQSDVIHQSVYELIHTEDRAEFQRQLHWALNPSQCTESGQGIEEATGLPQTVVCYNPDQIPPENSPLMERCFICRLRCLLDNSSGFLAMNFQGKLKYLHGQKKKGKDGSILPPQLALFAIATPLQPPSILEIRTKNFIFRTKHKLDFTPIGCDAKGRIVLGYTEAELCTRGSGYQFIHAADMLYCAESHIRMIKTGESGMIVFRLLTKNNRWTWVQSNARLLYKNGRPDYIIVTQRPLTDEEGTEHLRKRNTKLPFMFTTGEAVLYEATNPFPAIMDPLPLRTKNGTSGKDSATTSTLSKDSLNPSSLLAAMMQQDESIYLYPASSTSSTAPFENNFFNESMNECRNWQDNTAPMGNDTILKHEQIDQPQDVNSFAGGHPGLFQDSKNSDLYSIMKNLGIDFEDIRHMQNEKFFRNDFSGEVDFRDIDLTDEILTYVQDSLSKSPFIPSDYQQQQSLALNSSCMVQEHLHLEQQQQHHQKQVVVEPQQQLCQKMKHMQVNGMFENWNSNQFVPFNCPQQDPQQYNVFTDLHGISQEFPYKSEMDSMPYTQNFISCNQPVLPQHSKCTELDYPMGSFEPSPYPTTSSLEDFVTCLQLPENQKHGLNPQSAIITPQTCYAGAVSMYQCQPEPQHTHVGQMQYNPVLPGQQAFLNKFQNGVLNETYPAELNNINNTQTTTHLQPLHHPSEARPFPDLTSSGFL
In short: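 HepG2 cells (HG2L7.5c1) stably carrying a firefly luciferase reporter driven by 20 dioxin responsive elements were exposed to compound for 24 h at 37C after a 5 h settling period; luminescence rise (ONE-Glo) indicated activation.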

[2] = target: Peroxisome proliferator-activated receptor gamma (Homo sapiens) (UniProt P37231); test: qHTS assay to identify small molecule agonists of the peroxisome proliferator-activated receptor gamma (PPARg) signaling pathway (AID 743094; active = well fitted activation curve with a large enough effect in the signal ratio in the repeat runs, not every such curve was filed as active; the % refers to the signal ratio)
Peroxisome proliferator-activated receptor gamma (Homo sapiens), sequence (P37231 whole entry, looked up): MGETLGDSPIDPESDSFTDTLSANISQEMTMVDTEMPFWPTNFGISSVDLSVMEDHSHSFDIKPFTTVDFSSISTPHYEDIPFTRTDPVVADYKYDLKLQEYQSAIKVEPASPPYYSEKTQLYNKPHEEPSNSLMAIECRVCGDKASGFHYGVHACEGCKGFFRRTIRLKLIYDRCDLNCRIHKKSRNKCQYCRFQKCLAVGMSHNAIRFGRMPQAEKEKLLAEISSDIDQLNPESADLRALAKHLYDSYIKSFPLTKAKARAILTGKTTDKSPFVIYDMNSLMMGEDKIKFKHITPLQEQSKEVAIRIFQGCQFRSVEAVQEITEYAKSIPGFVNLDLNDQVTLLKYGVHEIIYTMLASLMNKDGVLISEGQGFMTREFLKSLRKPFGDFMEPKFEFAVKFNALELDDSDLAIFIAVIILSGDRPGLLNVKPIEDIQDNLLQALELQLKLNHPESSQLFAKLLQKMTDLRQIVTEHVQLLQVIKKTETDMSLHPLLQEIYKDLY
In short: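 Agonism was assessed in a beta-lactamase reporter system, HEK293H cells with a stably integrated UAS-bla construct under PPARg control; the 17 h treatment at 37C preceded a 1 h room-temperature FRET substrate read.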

[3] = target: Peroxisome proliferator-activated receptor gamma (Homo sapiens) (UniProt P37231); test: qHTS assay to identify small molecule antagonists of the peroxisome proliferator-activated receptor gamma (PPARg) signaling pathway (AID 743191; calls by dose curve; also: series mostly up to about 63 µM; nearly all actives have a fitted effect of over 30% in size)
In short: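 Beta-lactamase reporter under UAS control in HEK293H PPARg-bla cells; compound treatment 17 h at 37C. Read-out: fluorescence intensity after 1 h room-temperature incubation with LiveBLAzer B/G FRET substrate.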

[4] = qHTS assay to identify small molecule antagonists of the peroxisome proliferator-activated receptor gamma (PPARg) signaling pathway - cell viability counter screen (AID 743194); also: nearly all actives have a fitted effect of over 55% in size
In short: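 Viability was measured as CellTiter-Glo luminescence in GeneBLAzer PPARg UAS-bla HEK293H cells. These cells had been exposed 17 h at 37 C to compounds together with rosiglitazone at 50 nM final, with the beta-lactamase readout taken in the same wells.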

[5] = qHTS assay for small molecule agonists of the antioxidant response element (ARE) signaling pathway - cell viability counter screen (AID 743203; calls by dose curve; also: nearly all actives have a fitted effect of over 55% in size)
In short: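 ATP content via CellTiter-Glo luminescence served as the viability measure. Cells: ARE-bla HepG2, 2,000 per well. Exposure: 16 hrs, 37C/5% CO2.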

[6] = qHTS assay to identify small molecule agonists of the peroxisome proliferator-activated receptor delta (PPARd) signaling pathway - cell viability counter screen (AID 743211); also: nearly all actives have a fitted effect of over 55% in size
In short: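 PPARd-bla HEK293H cells (UAS-beta-lactamase reporter) were treated with compounds for 17 h at 37 C. Viability was then read in the same wells by CellTiter-Glo luminescence after 30 min at room temperature.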

[7] = target: Peroxisome proliferator-activated receptor delta (Homo sapiens) (UniProt Q03181); test: qHTS assay to identify small molecule agonists of the peroxisome proliferator-activated receptor delta (PPARd) signaling pathway (AID 743212; calls by dose curve)
Peroxisome proliferator-activated receptor delta (Homo sapiens), sequence (Q03181 whole entry, looked up): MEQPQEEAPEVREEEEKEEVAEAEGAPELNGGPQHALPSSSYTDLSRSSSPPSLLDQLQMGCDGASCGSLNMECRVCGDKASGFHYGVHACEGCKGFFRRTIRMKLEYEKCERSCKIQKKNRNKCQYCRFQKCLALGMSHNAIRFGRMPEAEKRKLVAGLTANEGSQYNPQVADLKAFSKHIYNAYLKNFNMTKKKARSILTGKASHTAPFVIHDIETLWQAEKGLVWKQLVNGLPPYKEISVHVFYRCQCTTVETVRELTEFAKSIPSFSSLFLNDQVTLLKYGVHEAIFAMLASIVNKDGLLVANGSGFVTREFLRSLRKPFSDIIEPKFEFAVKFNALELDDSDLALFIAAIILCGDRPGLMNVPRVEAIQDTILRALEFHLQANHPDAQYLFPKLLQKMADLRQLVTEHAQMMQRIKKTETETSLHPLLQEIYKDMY
In short: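 Beta-lactamase reporter readout: a ratiometric FRET signal from the LiveBLAzer substrate after 2 h at room temperature. Compound exposure at 37 °C in PPARδ-bla HEK293H cells driven by an upstream activator sequence.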

[8] = qHTS assay to identify small molecule antagonists of the peroxisome proliferator-activated receptor delta (PPARd) signaling pathway - cell viability counter screen (AID 743213); also: nearly all actives have a fitted effect of over 50% in size
In short: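 Viability counter-screen, qHTS format: PPARd-bla HEK293H, L165041 300 nM final, 17 h compound exposure at 37 C, CellTiter-Glo luminescence after 30 min RT.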

[9] = target: Peroxisome proliferator-activated receptor delta (Homo sapiens) (UniProt Q03181); test: qHTS assay to identify small molecule antagonists of the peroxisome proliferator-activated receptor delta (PPARd) signaling pathway (AID 743215; active = well fitted inhibition curve with a large enough effect in the signal ratio in the repeat runs, not every such curve was filed as active; the % refers to the signal ratio;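 also: cells stimulated with agonist L165041 at 300 nM final during compound exposure; series mostly up to about 62 µM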)
In short: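 Here, a reporter line (HEK293H, beta-lactamase under a UAS) measures PPARd signaling. Compounds are tested against agonist L165041 at 300 nM final concentration over 17 h at 37 C, with fluorescence read after substrate.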

[10] = target: Bile acid receptor (Homo sapiens) (UniProt Q96RI1); test: qHTS assay to identify small molecule agonists of the farnesoid-X-receptor (FXR) signaling pathway (AID 743220; active = well fitted activation curve with a large enough effect in the signal ratio in the repeat runs, not every such curve was filed as active; the % refers to the signal ratio)
Bile acid receptor (Homo sapiens), sequence (Q96RI1 whole entry, looked up): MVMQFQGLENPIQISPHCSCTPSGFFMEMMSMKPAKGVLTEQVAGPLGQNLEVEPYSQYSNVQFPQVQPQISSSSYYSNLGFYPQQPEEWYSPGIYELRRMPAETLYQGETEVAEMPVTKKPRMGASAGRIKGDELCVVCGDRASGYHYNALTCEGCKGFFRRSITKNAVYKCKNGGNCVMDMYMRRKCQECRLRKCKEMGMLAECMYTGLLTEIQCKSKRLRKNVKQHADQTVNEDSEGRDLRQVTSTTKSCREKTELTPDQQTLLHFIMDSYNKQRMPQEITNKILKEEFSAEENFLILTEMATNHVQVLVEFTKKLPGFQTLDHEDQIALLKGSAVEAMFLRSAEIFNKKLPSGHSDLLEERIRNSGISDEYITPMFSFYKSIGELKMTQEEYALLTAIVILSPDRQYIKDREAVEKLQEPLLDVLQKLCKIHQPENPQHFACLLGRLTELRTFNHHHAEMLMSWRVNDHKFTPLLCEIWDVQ
In short: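 FXR-UAS-bla HEK 293T cells carrying a UAS-driven beta-lactamase reporter were plated for 5 h at 37C/5% CO2, then exposed to DMSO-dissolved Tox21 10K compounds for 16 h at 37C. A LiveBLAzer B/G FRET substrate was loaded for 2 h at room temperature before fluorescence reading.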

[11] = qHTS assay to identify small molecule antagonists of the farnesoid-X-receptor (FXR) signaling pathway - cell viability counter screen (AID 743221; active = well fitted cell-killing curve with a large enough effect in the repeat runs, not every such curve was filed as active; also: nearly all actives have a fitted effect of over 50% in size)
In short: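 FXR-UAS-bla HEK 293T cells were treated with test compounds plus chenodeoxycholic acid (50 uM final) for 16 h at 37 C. Cell viability in the same wells was then read as CellTiter-Glo luminescence after 30 min at room temperature.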

[12] = qHTS assay to identify small molecule agonists of the vitamin D receptor (VDR) signaling pathway - cell viability counter screen (AID 743224); also: series mostly up to about 63 µM; nearly all actives have a fitted effect of over 50% in size
In short: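 CellTiter-Glo viability readout on VDR-bla cells, measured after 16 h of compound treatment at 37C in the same wells.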

[13] = qHTS assay for small molecule agonists of the antioxidant response element (ARE) signaling pathway (AID 743202; active = well fitted activation curve with a large enough effect in the signal ratio in the repeat runs, not every such curve was filed as active; the % refers to the signal ratio; also: potency is read from the fitted curve at half-maximal effect)
In short: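 After 16 hours of compound treatment at 37 C, HepG2 cells with a stably integrated ARE-driven beta-lactamase reporter were loaded 2 hours at room temperature with LiveBLAzer B/G FRET substrate and fluorescence intensity measured.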

[14] = qHTS assay for small molecule activators of the heat shock response signaling pathway - cell viability counter screen (AID 743209); also: nearly all actives have a fitted effect of over 50% in size; also: potency is read from the fitted curve at half-maximal effect
In short: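 Compounds dissolved in DMSO were added to overnight-plated HSE-bla HeLa cells and left 5 h at 37 C. Cell viability was quantified by luminescence using CellTiter-Glo.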

[15] = qHTS assay for small molecule activators of the heat shock response signaling pathway (AID 743210; active = well fitted activation curve with a large enough effect in the signal ratio in the repeat runs, with a control signal flat, not every such curve was filed as active; the % refers to the signal ratio; also: series mostly up to about 63 µM)
In short: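 Compound exposure lasted 5 h at 37 C in HeLa cells carrying a heat-shock-element-driven beta-lactamase reporter. Read-out: fluorescence intensity after 2.5 h room-temperature loading with LiveBLAzer B/G FRET substrate.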

[16] = qHTS assay to identify small molecule agonists of the farnesoid-X-receptor (FXR) signaling pathway - cell viability counter screen (AID 743218); also: nearly all actives have a fitted effect of over 45% in size
In short: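 Quantitative HTS counter screen measuring ATP-based viability via CellTiter-Glo luminescence in HEK 293T cells carrying a UAS-driven beta-lactamase reporter, after 16 h compound exposure at 37 C.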

[17] = target: Vitamin D3 receptor (Homo sapiens) (UniProt P11473); test: qHTS assay to identify small molecule agonists of the vitamin D receptor (VDR) signaling pathway (AID 743222; calls by dose curve)
Vitamin D3 receptor (Homo sapiens), sequence (P11473 whole entry, looked up): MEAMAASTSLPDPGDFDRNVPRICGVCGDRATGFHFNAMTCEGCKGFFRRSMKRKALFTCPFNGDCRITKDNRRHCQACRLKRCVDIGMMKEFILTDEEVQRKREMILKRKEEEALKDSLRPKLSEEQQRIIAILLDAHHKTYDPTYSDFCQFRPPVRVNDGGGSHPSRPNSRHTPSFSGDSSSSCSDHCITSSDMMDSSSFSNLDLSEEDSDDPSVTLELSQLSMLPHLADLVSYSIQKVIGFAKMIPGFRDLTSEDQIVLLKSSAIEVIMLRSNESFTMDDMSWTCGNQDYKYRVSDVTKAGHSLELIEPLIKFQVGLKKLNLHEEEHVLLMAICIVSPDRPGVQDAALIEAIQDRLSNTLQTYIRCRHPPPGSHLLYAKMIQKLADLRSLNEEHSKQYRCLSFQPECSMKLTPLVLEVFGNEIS
In short: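 Tox21 cell reporter format: VDR-bla line, 16 h compound exposure in 5% CO2 at 37C, then fluorescence intensity after 2 h with LiveBLAzer B/G FRET substrate.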

[18] = target: Vitamin D3 receptor (Homo sapiens) (UniProt P11473); test: qHTS assay to identify small molecule antagonists of the vitamin D receptor (VDR) signaling pathway (AID 743223; active = well fitted inhibition curve with a large enough effect in the signal ratio in the repeat runs, not every such curve was filed as active; the % refers to the signal ratio)
In short: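 VDR-bla cells were plated, incubated 4 h at 37C, then given compound and 1alpha,25-dihydroxyvitamin D3 (3 nM final). After 16 h at 37C, LiveBLAzer B/G FRET substrate was added for 2 h at room temperature and fluorescence read.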

[19] = qHTS assay to identify small molecule that activate the aryl hydrocarbon receptor (AhR) signaling pathway - cell viability counter screen (AID 743086);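 also: HepG2 liver cells carrying the AhR DRE luciferase reporter; series mostly up to about 70 µM; nearly all actives have a fitted effect of over 45% in size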
In short: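 Cytotoxicity counter screen: CellTiter-Fluor signal (30 min, 37 C) in 4000 HepG2 cells/well carrying the DRE-luciferase reporter, following 24 h compound exposure at 37 C.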

[20] = target: Bile acid receptor (Homo sapiens) (UniProt Q96RI1); test: qHTS assay to identify small molecule antagonists of the farnesoid-X-receptor (FXR) signaling pathway (AID 743217; active = well fitted inhibition curve with a large enough effect in the signal ratio in the repeat runs, not every such curve was filed as active; the % refers to the signal ratio)
In short: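 Test compounds are pin-transferred onto FXR-bla HEK 293T cells, then chenodeoxycholic acid is added at 50 uM final. After 16 h at 37 °C, LiveBLAzer B/G substrate is applied for 2 h at room temperature and fluorescence read.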

Measured: Potency

C=CC(=O)OCC1CCCO1 (stereo not given)
not listed: [13] | [14] | [15] | [16] | [17] | [18] | [19] | [20]
inactive: all other assays above

CN(C)CCCO[C@@H]1[C@H]2OC(C)(C)O[C@H]2O[C@@H]1C(O)CO (stereo not given in full)
not listed: [4] | [7] | [9] | [10] | [12] | [19] | [20]
inactive: all other assays above

c1ccc2c(CC3=NCCN3)cccc2c1
not listed: [1] | [4] | [10] | [17] | [18] | [20]
inactive: all other assays above

COC(=O)c1ccccc1C(=O)O
not listed: [3] | [8] | [10] | [12] | [19] | [20]
inactive: all other assays above

C[C@H]1[C@@H](c2ccccc2)NC(=O)N1C
not listed: [1] | [18] | [20]
inactive: all other assays above

CC1=C(O)C(=O)C(C)O1 (stereo not given)
not listed: [2] | [3] | [16] | [17] | [18] | [19] | [20]
inactive: all other assays above

CC(C)CO
not listed: [2] | [3] | [7] | [9] | [10] | [18] | [19] | [20]
inactive: all other assays above

Cc1ccccc1C(N)=O
not listed: [3] | [12] | [15] | [16] | [17] | [18] | [19]
inactive: all other assays above

O=C(O)[C@H](O)c1ccccc1
not listed: [4] | [8] | [15] | [16] | [19] | [20]
inactive: all other assays above

COc1nc(N)nc2nc[nH]c12
not listed: [1] | [6] | [10] | [17] | [18] | [20]
inactive: all other assays above

O=C(Cl)c1ccccc1[N+](=O)[O-]
not listed: [1] | [7] | [9] | [10] | [16] | [17] | [18] | [20]
inactive: all other assays above

CCCCCC/C=C/C(=O)OC
not listed: [3] | [7] | [9] | [19] | [20]
inactive: all other assays above

CCCC(=O)OC/C=C(\C)CCC=C(C)C
not listed: [1] | [9] | [14] | [17]
inactive: all other assays above

CC(C)NCC(O)c1ccc2ccccc2c1 (stereo not given)
not listed: [3] | [10] | [14] | [15] | [19] | [20]
inactive: all other assays above

O=Cc1ccccc1Cl
not listed: [4] | [7] | [9] | [14] | [19]
inactive: all other assays above

N#CCC(=O)NN
not listed: [10] | [13] | [15] | [16] | [18] | [19] | [20]
inactive: all other assays above

CC(=O)c1cc(C)oc1C
not listed: [4] | [8] | [10] | [12] | [19] | [20]
inactive: all other assays above

O=C(O)CCCCCC(=O)O
not listed: [4] | [10] | [13] | [16] | [19] | [20]
inactive: all other assays above

Cc1ccc2c(c1)C(=O)c1ccccc1C2=O
active: [1] 48.4 µM | [13] 54.3 µM
not listed: [3] | [10] | [14] | [17] | [18] | [19] | [20]
inactive: all other assays above

NCC1(Cc2noc(=O)[nH]2)CCCCC1
not listed: [3] | [10] | [13] | [16] | [19] | [20]
inactive: all other assays above

CCOC(CN1CCN(CC(C)C(=O)c2ccccc2)CC1)c1ccccc1 (stereo not given)
active: [13] 10.3 µM
not listed: [3] | [4] | [5] | [10] | [17] | [18] | [19] | [20]
inactive: all other assays above

Cc1c(N)cccc1Cl
not listed: [1] | [13] | [16] | [17]
inactive: all other assays above

CCCCOCCOC(=O)COc1ccc(Cl)cc1Cl
not listed: [3] | [7] | [9] | [10] | [14] | [18] | [19] | [20]
inactive: all other assays above

CC(=O)CCc1ccc(OC(C)=O)cc1
not listed: [5] | [19]
inactive: all other assays above

CCC/C=C(\C=O)CC
not listed: [2] | [3] | [9] | [10] | [18] | [19] | [20]
inactive: all other assays above

CCCC(=O)OCCC(C)CCC=C(C)C (stereo not given)
active: [14] 49 µM
inactive: [1] | [2] | [13] | [5] | [6] | [7] | [8] | [9] | [16] | [11]

C=CCCCC
not listed: [10] | [13] | [15] | [16] | [17] | [18] | [19] | [20]
inactive: all other assays above

OC1OCCOC1O (stereo not given)
not listed: [2] | [3] | [7] | [9] | [17] | [19] | [20]
inactive: all other assays above

COc1cc(OC)nc(O[C@H](C(=O)O)C(OC)(c2ccccc2)c2ccccc2)n1
inactive: [13] | [5] | [14] | [6] | [8] | [16] | [11] | [17] | [18] | [12]

COC(=O)CCCCC(CCSS/C(CCO)=C(\C)N(C=O)Cc1cnc(C)nc1N)SC(C)=O (stereo not given)
not listed: [1] | [2] | [17] | [18] | [19] | [20]
inactive: all other assays above

CCC(C(=O)OCCN1CCOC(c2ccccc2)C1C)c1ccccc1 (stereo not given)
inactive: [4] | [13] | [5] | [14] | [15] | [6] | [7] | [8] | [16] | [11] | [12]

CCN(CC)CCN
not listed: [1] | [2] | [7] | [9] | [16] | [17] | [19] | [20]
inactive: all other assays above
